An excerpt weighted towards active compounds, which were near 2.2% of everything screened.
M1 PAM = human CHRM1 positive allosteric modulation. P11229. CHO-K1 hM1, Fluo-8 calcium fluorescence, ACh EC20; 0% = ACh EC20, 100% = maximal ACh. activation, % at 3 µM. 360,000 compounds, 0.088% hits. AID 588819; in the data active = activation above about 19%, passing the limit was not always enough
M1 antag = antagonists of human M1 muscarinic receptor. 360,000 compounds, 1.3% hits. AID 588852. CHO-K1 hM1, Fluo-8 calcium fluorescence, ACh EC80 antagonist. P11229. inhibition, % at 3 µM;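 active = percent inhibition above its own plate's cutoff, namely the mean of that plate's compound wells plus 3 SD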;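 note: peak over basal fluorescence ratio during 140 s after agonist addition; 0% = ACh EC80 plus DMSO and 100% = DMSO alone without agonist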
CHRM4 PAM = CHRM4 positive allosteric modulation | activation, % at 3 µM | CHO-K1 hM4/Gqi5, Fluo-8 calcium fluorescence, ACh EC20; 0% = ACh EC20, 100% = maximal ACh | AID 624126 | 360,000 compounds, 0.4% hits;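 active = activation above its plate's cutoff, the mean activation of sample wells plus 3 SD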
Target sequence (P08173 whole entry, looked up): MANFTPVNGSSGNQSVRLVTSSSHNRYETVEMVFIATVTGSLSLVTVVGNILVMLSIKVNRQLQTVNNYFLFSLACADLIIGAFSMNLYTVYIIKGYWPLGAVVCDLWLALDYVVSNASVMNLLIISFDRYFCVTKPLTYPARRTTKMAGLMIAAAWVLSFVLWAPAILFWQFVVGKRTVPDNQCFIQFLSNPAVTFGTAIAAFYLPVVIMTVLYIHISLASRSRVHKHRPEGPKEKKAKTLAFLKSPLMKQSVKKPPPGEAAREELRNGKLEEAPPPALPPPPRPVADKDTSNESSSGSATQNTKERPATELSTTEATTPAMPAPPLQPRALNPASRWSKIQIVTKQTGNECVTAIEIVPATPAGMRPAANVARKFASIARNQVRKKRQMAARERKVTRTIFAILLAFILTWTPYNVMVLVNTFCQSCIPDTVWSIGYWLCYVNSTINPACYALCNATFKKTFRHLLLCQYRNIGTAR
M4 antag = antagonists of human muscarinic M4 receptor (CHRM4). P08173. CHO-hM4 cells, ACh EC80, Fluo-8 calcium fluorescence. inhibition, % at 3 µM. 360,000 compounds, 0.73% hits. AID 624125;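 active = inhibition above its plate's cutoff, the mean inhibition of sample wells plus 3 SD, cut at about 27% in these data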;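 note: 0% = acetylcholine EC80 with DMSO and 100% = DMSO without agonist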
CHRM4 agonist = CHRM4 agonism in calcium assay | P08173 | CHO-K1 hM4/Gqi5, Fluo-8 calcium fluorescence; vehicle 0%, full acetylcholine response 100% | activation, % at 3 µM | 360,000 compounds, 0.14% hits | AID 624127;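 active = activation above the run mean over all test wells plus 3 SD, cut at about 32% in these data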;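 note: peak over basal fluorescence ratio per well then scaled between controls; 0% = DMSO wells and 100% = acetylcholine at EC100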
M1 ag = agonists of human M1 muscarinic receptor. 360,000 compounds, 0.33% hits. activation, % at 3 µM. CHO-K1 hM1, Fluo-8 calcium fluorescence, agonist mode; 0% DMSO, 100% acetylcholine EC100. P11229;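 active = activation above the run's mean compound activation plus 3 SD, cut at about 16% in these data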;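 note: peak over basal fluorescence ratio within a 140 s kinetic read after compound addition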
The depositor's hits bear a star.

SMILES	M1 PAM	M1 antag	CHRM4 PAM	M4 antag	CHRM4 agonist	M1 ag
CC(/C=N/n1c(-c2ccc(Cl)cc2)n[nH]c1=S)=C\c1ccco1	5	-2	0	2	0	-4
Cc1ccc(S(=O)(=O)n2c(N)nc3ccccc32)cc1	-27	98*	-18	86*	3	-8
NC(=S)NNC(=O)[C@@H]1CCCC[C@@H]1C(=O)O	-9	17	-1	9	0	-6
O=C1NC(c2ccncc2)C(C(=O)c2cccs2)C(O)(C(F)(F)F)N1 (configuration not stated)	1	3	15	30*	2	-3
Clc1ccc(-c2nnc(NC3=NCCCCC3)o2)cc1	6	0	5	-1	2	-1
CCOC(=O)C1(Cc2ccc(OC)cc2)CCN(S(C)(=O)=O)CC1	4	1	1	-5	1	-2
Cc1ccc(NC(=O)CCc2c(C)[nH]c(=O)c(C#N)c2C)cc1	5	-1	-4	7	0	-3
Cc1cc(C)c2c(CN3CCN(Cc4ccc5c(c4)OCO5)CC3)cc(=O)oc2c1C	-8	-12	-9	-4	0	-4
COc1ccc(CN2C(=NC(=O)C3CCCO3)SC3CS(=O)(=O)CC32)cc1 (configuration not stated)	3	-3	2	-14	2	-2
CN(C)CCCN(C(=O)c1ccco1)c1nc2ccc(F)cc2s1	-5	18	-7	-3	2	17*
O=C1COCC(=O)N1CCc1c[nH]c2ccccc12	6	-13	0	-11	0	-1
COC(=O)c1ccc(N)nc1	-1	-2	2	-6	3	22*
CCc1cccc(NS(=O)(=O)c2c(C)nc3sc(CC)nn3c2=O)c1	-29	73*	-18	29*	7	-9
CCOc1ccc(C(=O)NC2CC3CCCC(C2)N3CC(C)C)cc1 (configuration not stated)	-14	40*	-6	10	0	-6
O=C(Nc1nnc(CCS(=O)(=O)c2ccc3ccccc3c2)s1)c1cccs1	5	-8	21*	-7	1	-5
CCOc1cccc(CN2CCC(Oc3ccc(C(=O)NCc4ccccn4)cc3)CC2)c1	-23	77*	-14	19	2	-5
Cc1ccc(-c2noc(-c3ccno3)n2)cc1	11	-16	31*	-1	1	2
COCCN(C(=O)c1cccc(N2C(=O)CCC2=O)c1)c1nc(-c2ccc([N+](=O)[O-])cc2)cs1	-7	12	-6	6	5	-2
NC(=O)N/N=C/c1c(F)cccc1F	11	-9	23*	-2	1	1
COCc1cc(C)nc(SCC(=O)Nc2ccc(C)c(C)c2)c1C#N	5	-16	13	-8	1	-3
Cc1cc(OCC(O)CN2C(C)CCCC2C)ccc1C(C)C (configuration not stated)	-15	18	2	-7	3	-13
Cc1ccc(S(=O)(=O)N2CCOC2CNC(=O)C(=O)NCCCN2CCOCC2)cc1 (configuration not stated)	23*	-29	8	-6	0	-1
CCC1CCCCN1CCCNC(=O)CC1Oc2ccc(C)cc2NC1=O (configuration not stated)	-26	41*	-15	13	1	-14
O=C(c1ccc([N+](=O)[O-])cc1)N(Cc1ccc(Cl)cc1Cl)N1C(=O)CCCC1=O	6	-12	0	67*	1	-6
CCSc1ncc(Cl)c(C(=O)Nc2ccc(S(=O)(=O)Nc3onc(C)c3C)cc2)n1	22*	-10	10	1	0	4
SMILES	M1 PAM	M1 antag	CHRM4 PAM	M4 antag	CHRM4 agonist	M1 ag
CC1(c2ccc(Cl)cc2)NC(=O)N(CC(=O)Nc2cccnc2Cl)C1=O (configuration not stated)	6	-10	4	1	9	22*
CCN(CCCNC(=O)C1CCN(S(=O)(=O)c2cccc3nonc23)CC1)Cc1ccccc1	-20	47*	-9	-3	0	-5
Cc1cc(C)c2nc(N3CCC(C(=O)NCCCN4CCCCC4)CC3)sc2c1	-20	76*	-12	7	2	-5
Nc1cc(S(=O)(=O)Nc2ccc(Cl)cc2)ccc1N1CCOCC1	-14	39*	-20	16	16	6
Cc1cc(C(=O)NCc2cccnc2)n(-c2ccccc2)n1	14	-14	-13	35*	1	0
CCOC(=O)Cc1csc(NC(=O)c2sc3nc4ccc(C)cc4cc3c2N)n1	34*	-6	10	1	3	0
O=C(OCC(=O)N1CCN(C(=O)c2ccco2)CC1)c1cc(-c2cccc(Br)c2)nc2ccccc12	-4	14	-23	28*	9	1
Cc1nn(CCCC(=O)NCc2ccc(F)cc2)c(C)c1[N+](=O)[O-]	9	-4	-3	0	1	-5
Nc1[nH]n2c(=O)c3c(nc2c1N=Nc1ccccc1)CCCC3	8	-3	30*	10	1	-5
Cc1nn(CC(=O)NCC(C)c2ccccc2)c(=O)c2cc3occc3n12 (configuration not stated)	4	-5	6	7	2	-1
Cc1cc(/C=N/NC(=O)Cn2c3ccccc3c(=O)c3ccccc32)c(C)n1-c1ccccc1	3	-1	1	-7	2	-9
O=C(NCc1ccccc1)c1noc2c1CCCCC2	19	-8	-2	-11	1	-10
COc1ccc(-c2nc(CN3CCCCC3CCc3ccccn3)c(C)o2)cc1 (configuration not stated)	-6	-2	-6	-5	1	-14
Cc1nn(C)cc1CNC(=O)c1cc2n(n1)C(C(F)(F)F)CC(c1cccs1)N2 (configuration not stated)	-17	23*	-4	2	3	-3
N#CCCN=C(NS(=O)(=O)c1ccccc1)c1ccccc1	28*	-23	11	-9	2	1
NS(=O)(=O)c1ccc(CCNC(=O)c2ccncc2)cc1	20	-11	-10	7	0	4
CCOC(=O)C1(CC)NC(c2ccco2)C2C(=O)N(C)C(=O)C21 (configuration not stated)	11	-22	7	6	1	-2
Cc1cccc(NC(=O)COC(=O)c2ccc([N+](=O)[O-])o2)c1C	0	14	0	-1	2	-5
